# Assay results reported in the supplement of paper PMC7724964.
# T1: GNAZ 2-355 G-alpha (domain begin residue: 2, domain end residue: 355), P19086
# T1 chain: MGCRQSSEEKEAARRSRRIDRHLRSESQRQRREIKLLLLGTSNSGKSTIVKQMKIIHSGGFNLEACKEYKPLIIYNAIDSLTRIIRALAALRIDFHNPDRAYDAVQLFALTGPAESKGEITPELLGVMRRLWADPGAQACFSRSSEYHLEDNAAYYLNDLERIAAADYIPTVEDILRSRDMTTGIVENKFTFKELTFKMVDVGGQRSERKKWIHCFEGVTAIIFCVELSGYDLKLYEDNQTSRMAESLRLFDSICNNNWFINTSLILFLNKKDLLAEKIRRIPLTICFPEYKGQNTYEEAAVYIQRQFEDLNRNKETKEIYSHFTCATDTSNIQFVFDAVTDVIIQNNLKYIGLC
# T2: HOMER3 1-118 WH1 (domain begin residue: 1, domain end residue: 118), Q9NSC5
# T2 chain: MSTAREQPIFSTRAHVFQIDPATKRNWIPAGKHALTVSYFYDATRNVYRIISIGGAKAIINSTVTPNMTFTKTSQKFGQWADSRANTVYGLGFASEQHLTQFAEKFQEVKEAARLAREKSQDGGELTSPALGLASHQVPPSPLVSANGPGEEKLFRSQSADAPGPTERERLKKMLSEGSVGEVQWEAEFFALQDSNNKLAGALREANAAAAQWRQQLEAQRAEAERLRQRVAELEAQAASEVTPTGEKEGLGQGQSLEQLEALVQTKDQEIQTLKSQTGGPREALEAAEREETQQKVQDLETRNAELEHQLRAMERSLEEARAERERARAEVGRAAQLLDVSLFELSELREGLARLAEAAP
# T3: HOMER2 1-111 WH1 (domain begin residue: 1, domain end residue: 111), Q9NSB8
# T3 chain: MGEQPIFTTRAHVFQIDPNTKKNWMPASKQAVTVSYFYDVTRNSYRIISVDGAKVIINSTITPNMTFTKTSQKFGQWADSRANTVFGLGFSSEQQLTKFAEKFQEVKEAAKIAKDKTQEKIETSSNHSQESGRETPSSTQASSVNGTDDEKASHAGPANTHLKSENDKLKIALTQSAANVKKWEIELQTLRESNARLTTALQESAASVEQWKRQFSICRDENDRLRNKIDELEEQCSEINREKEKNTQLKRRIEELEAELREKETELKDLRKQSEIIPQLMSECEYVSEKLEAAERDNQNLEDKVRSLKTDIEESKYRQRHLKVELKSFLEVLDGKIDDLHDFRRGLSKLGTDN
# T4: GNAQ 2-359 G-alpha (domain begin residue: 2, domain end residue: 359), P50148
# T4 chain: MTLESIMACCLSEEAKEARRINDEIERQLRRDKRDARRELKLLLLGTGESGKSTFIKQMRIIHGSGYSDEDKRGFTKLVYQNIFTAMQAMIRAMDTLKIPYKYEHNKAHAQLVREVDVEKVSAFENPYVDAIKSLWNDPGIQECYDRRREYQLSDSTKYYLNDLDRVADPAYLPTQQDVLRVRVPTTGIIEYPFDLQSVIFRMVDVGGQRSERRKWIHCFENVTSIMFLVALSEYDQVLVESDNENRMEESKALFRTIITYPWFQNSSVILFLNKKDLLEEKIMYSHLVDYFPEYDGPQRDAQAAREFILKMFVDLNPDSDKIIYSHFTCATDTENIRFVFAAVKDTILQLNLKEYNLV
# T5: HOMER1 1-163 WH1 (domain begin residue: 1, domain end residue: 163), Q86YM7
# T5 chain: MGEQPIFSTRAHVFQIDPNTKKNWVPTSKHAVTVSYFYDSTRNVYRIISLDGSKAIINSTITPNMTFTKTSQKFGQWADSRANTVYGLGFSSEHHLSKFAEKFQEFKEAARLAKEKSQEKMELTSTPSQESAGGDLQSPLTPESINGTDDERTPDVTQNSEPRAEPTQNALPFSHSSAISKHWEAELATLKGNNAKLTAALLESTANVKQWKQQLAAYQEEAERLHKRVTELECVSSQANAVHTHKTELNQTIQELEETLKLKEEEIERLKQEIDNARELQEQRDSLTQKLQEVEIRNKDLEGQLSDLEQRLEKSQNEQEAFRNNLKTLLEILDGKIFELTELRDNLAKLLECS
# T6: HNF4A 148-377 Hormone_recep (domain begin residue: 148, domain end residue: 377), P41235
# T6 chain: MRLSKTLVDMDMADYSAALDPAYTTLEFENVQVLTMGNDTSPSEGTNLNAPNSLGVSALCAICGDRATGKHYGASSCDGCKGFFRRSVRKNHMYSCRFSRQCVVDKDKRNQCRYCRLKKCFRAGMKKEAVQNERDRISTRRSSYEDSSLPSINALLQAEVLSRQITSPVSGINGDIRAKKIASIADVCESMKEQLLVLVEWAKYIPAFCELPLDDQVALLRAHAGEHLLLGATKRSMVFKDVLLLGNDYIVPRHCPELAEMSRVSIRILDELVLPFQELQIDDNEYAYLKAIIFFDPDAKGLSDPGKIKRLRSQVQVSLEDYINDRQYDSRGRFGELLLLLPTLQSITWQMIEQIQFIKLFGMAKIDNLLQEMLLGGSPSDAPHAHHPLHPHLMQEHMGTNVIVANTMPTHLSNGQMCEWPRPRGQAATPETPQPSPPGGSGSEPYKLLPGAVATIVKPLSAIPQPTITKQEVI
# How the values were obtained:
# Assay in all cases: phage ELISA signal ratio (GST-PRM binding over GST background); higher = stronger binding of peptide-phage to the PRM
# [1] = biological target: T1, GNAZ 2-355 G-alpha (domain begin …
# In short: (§1)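 Human peptide recognition domains were expressed in 96-well plates as fusions to the C-terminus of glutathione S-transferase (GST) and selected against an M13 phage library displaying randomized hexadecapeptides, cysteine-free and glycine-flanked, on the gene-8 major coat protein. Five selection rounds were run, and approximately 48 individual clones from rounds 4 and 5 were tested by phage ELISA. Each value is the ELISA signal on the GST-domain fusion divided by the signal on GST alone. Positive clones were sequenced.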
# [2] = biological target: T2, HOMER3 1-118 WH1 (domain begin residue: …
# In short: as §1
# [3] = biological target: HSPA9 438-651 HSP70 (domain begin residue: 438, domain end residue: 651), P38646
# In short: as §1
# [4] = biological target: GNAI1 2-354 G-alpha (domain begin residue: 2, domain end residue: 354), P63096
# In short: as §1
# [5] = biological target: T3, HOMER2 1-111 WH1 (domain begin residue: …
# In short: as §1
# [6] = biological target: T4, GNAQ 2-359 G-alpha (domain begin …
# In short: as §1
# [7] = biological target: HSPA8 394-614 HSP70 (domain begin residue: 394, domain end residue: 614), P11142
# In short: as §1
# [8] = biological target: T5, HOMER1 1-163 WH1 (domain begin residue: …
# In short: as §1
# [9] = biological target: HGS 1-154 VHS (domain begin residue: 1, domain end residue: 154), O14964
# In short: as §1
# [10] = biological target: T6, HNF4A 148-377 Hormone_recep (domain …
# In short: as §1
# HSPA9 438-651 HSP70 (domain begin residue: 438, domain end residue: 651), P38646, sequence (P38646 whole entry): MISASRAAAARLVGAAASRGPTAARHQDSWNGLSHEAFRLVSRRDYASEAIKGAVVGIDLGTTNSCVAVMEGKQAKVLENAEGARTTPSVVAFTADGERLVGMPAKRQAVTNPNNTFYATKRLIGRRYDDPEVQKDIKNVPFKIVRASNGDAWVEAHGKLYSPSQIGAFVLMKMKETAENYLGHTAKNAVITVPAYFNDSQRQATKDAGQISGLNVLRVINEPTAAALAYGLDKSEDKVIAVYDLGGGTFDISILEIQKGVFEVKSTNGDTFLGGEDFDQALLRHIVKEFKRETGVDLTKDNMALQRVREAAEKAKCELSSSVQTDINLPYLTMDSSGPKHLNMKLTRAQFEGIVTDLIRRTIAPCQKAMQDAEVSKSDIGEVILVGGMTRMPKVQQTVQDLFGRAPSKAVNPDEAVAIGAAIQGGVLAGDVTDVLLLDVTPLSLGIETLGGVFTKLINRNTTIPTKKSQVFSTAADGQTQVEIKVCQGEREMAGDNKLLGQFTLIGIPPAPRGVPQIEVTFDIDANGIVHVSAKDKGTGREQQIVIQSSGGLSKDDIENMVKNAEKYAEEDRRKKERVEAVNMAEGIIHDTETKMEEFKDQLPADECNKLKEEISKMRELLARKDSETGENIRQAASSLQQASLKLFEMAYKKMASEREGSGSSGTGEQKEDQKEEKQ
# GNAI1 2-354 G-alpha (domain begin residue: 2, domain end residue: 354), P63096, sequence (P63096 whole entry): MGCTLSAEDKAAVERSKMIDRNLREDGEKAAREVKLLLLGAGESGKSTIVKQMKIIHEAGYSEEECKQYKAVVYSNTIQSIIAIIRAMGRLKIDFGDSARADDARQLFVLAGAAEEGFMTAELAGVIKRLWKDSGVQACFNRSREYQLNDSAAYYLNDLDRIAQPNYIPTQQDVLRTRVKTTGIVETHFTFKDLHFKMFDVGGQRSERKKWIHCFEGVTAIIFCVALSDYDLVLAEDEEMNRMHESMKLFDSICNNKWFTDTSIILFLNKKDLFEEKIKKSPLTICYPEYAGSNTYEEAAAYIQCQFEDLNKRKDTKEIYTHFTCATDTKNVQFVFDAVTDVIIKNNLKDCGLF
# HSPA8 394-614 HSP70 (domain begin residue: 394, domain end residue: 614), P11142, sequence (P11142 whole entry, looked up, tested part not stated): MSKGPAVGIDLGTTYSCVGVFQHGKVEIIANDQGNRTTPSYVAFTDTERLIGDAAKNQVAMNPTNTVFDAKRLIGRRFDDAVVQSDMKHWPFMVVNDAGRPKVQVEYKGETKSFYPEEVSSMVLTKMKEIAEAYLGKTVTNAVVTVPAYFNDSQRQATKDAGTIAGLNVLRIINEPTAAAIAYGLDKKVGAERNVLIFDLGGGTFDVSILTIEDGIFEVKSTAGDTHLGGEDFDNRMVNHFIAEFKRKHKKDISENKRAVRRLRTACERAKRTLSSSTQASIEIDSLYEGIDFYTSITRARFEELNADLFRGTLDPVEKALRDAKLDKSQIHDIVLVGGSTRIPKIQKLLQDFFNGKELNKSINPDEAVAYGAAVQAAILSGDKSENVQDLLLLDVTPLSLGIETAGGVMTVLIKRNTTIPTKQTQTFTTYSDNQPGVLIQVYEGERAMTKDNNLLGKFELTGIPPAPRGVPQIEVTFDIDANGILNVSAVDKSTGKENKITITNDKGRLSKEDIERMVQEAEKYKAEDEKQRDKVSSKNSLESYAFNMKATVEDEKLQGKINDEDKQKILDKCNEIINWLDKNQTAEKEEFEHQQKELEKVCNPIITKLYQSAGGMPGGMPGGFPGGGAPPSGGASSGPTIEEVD
# HGS 1-154 VHS (domain begin residue: 1, domain end residue: 154), O14964, sequence (O14964 whole entry): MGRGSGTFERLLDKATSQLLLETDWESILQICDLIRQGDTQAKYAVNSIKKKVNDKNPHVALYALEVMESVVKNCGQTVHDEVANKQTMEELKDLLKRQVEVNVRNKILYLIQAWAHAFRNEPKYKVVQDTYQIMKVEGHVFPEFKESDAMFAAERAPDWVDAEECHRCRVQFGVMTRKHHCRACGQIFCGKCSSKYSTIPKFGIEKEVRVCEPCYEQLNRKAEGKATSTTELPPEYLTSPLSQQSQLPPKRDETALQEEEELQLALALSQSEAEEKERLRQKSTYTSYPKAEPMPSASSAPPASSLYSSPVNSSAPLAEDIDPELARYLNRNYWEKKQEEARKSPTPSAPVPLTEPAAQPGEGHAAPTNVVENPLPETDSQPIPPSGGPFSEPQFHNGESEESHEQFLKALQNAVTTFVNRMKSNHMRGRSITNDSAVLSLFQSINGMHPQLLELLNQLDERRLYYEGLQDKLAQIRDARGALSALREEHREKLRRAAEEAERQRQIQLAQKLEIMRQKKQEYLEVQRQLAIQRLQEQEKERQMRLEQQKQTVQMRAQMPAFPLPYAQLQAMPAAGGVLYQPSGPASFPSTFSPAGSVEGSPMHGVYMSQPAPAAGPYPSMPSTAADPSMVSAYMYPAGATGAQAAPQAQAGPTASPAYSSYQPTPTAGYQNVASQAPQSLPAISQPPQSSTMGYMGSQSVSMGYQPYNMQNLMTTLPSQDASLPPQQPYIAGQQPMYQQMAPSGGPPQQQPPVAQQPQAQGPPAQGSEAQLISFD
binder,measurement,setting,value
DVPPLWMMAEYSFPWE,phage ELISA signal ratio,[1],5.11
RQYKWWEWLVVQQPKA,phage ELISA signal ratio,[2],5.84
QVAMSEQSLNYFLTLL,phage ELISA signal ratio,[3],3.89
SMEWWSKGDVSLIDIS,phage ELISA signal ratio,[1],4.45
IVVGDWENEWFAHLVK,phage ELISA signal ratio,[4],4.48
HWVIPWETVPAPHEFH,phage ELISA signal ratio,[5],15.2
PQQHFWEMDVPMIQLW,phage ELISA signal ratio,[1],8.66
ALEMTMEQWTYFLQEW,phage ELISA signal ratio,[3],10.8
WVWDYSQDQWVPASVQ,phage ELISA signal ratio,[1],17.2
SDWLSTVWEHPMDWGA,phage ELISA signal ratio,[5],13.5
WSLMDDVSPWWEMEQI,phage ELISA signal ratio,[1],20.5
VMTLTELQDWLNAAYV,phage ELISA signal ratio,[3],15
TQAFQHDHFWESLVMF,phage ELISA signal ratio,[2],4.73
AWQISEEWKVREAYQQ,phage ELISA signal ratio,[6],25.5
TVSVTNIDMDMLSFLL,phage ELISA signal ratio,[3],15
WRWDEYDHQFVEEVQM,phage ELISA signal ratio,[1],25.2
YNELEPEVAAWWWQYV,phage ELISA signal ratio,[7],8.35
MEVMPPQGFQDAFLST,phage ELISA signal ratio,[8],4.78
MPFDHWTMDDVEMLVL,phage ELISA signal ratio,[1],17.5
MLPFQDWYTQDDVLMN,phage ELISA signal ratio,[1],17.6
YMMDQHAWELLMTMMA,phage ELISA signal ratio,[3],16.4
DAHWWEEPWFIKSQEE,phage ELISA signal ratio,[4],13.8
WETWFEQKEVLIDAYY,phage ELISA signal ratio,[1],14.6
WGSLDWEVALKPPVEF,phage ELISA signal ratio,[5],17.9
WWEAPWAMEMLDEETG,phage ELISA signal ratio,[4],16.6
IPDWLVDYEWGQWVEG,phage ELISA signal ratio,[4],31.6
PDVLQQLWEAMRSENW,phage ELISA signal ratio,[7],20.4
PGSENEAEYWFNIMRQ,phage ELISA signal ratio,[1],19.7
DVEPLWSQWVTWDWQE,phage ELISA signal ratio,[1],11.1
GNHIWYWDQDEKLLEL,phage ELISA signal ratio,[1],30.4
YRYIAEVPEQFVDMHR,phage ELISA signal ratio,[5],15.5
YHDTGLSNEWFMIRYF,phage ELISA signal ratio,[4],18
NWWHSDLQPPQEWQDE,phage ELISA signal ratio,[8],4.77
EWSWSDSMHQFMNENT,phage ELISA signal ratio,[1],27.6
YQMTDWTTWEHFMHMT,phage ELISA signal ratio,[3],6.13
DMTRAVFWEFWDHLDV,phage ELISA signal ratio,[1],7.78
DAEMQDFIMAWWPELV,phage ELISA signal ratio,[7],8.68
WEEWTNWASPPHEYRF,phage ELISA signal ratio,[5],10.2
VSYEWWMPGDTQMMEV,phage ELISA signal ratio,[1],11.2
QHMHFVMLDEIMYGMW,phage ELISA signal ratio,[7],23.6
SPPQDVPPLWEYYHIW,phage ELISA signal ratio,[1],32.1
NEWDIPLLDLTMLPWA,phage ELISA signal ratio,[1],8.79
SVPWYSEPWAIDMMSF,phage ELISA signal ratio,[4],49.6
QWPTYSQWMTRDEILI,phage ELISA signal ratio,[1],3.11
EDSGLEWFMQWSHGYV,phage ELISA signal ratio,[1],13.9
ITAEWQAREEYKLRVQ,phage ELISA signal ratio,[6],29.2
QWEFEHDATLLVLEQM,phage ELISA signal ratio,[1],26.5
HEEGMAEQWFWLHFAP,phage ELISA signal ratio,[1],11.9
SHITLIHEPPYGWTTN,phage ELISA signal ratio,[5],14.3
FYIYDTWVEWPPVVTV,phage ELISA signal ratio,[3],6.36
HDVEPIWSMPWWQMDY,phage ELISA signal ratio,[1],17.6
HAWWYNENLDQWVDTS,phage ELISA signal ratio,[1],16.7
PNHWFVIPIGEWYQKI,phage ELISA signal ratio,[9],15.9
YHYIAEVPEQFVDMHR,phage ELISA signal ratio,[2],10.5
DWQGDHVHFWDLITME,phage ELISA signal ratio,[10],10.8
VPWGDAQFSWPVEWMI,phage ELISA signal ratio,[3],8.49
SLDQSDIRHIFYWMEW,phage ELISA signal ratio,[7],10.4
